In PubChem BioAssay AID430 (Sanford-Burnham Center for Chemical Genomics, 2006):
Among all 63,000 compounds or so, about 1,100 (1.7%) were called active. This excerpt belongs to a sample that is enriched for actives. Potency and affinity values are given separately. Unmarked numbers belong to inactive results. Rule as the data show it: active = cytotoxicity above about 50%; inactive = the rest.

Experiment: HPDE-C7 pancreatic duct cell viability loss – fluorescence, HTS (AID 430);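 also: cells exposed to compound for 48 hours before viability readout; 0% = vehicle and 100% = reference cytotoxic drug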
Conditions: HPDE-C7 pancreatic duct cells viability, at 10 µM, stronger effect = higher value

| Structure (SMILES) | cytotoxicity |
| --- | --- |
| COc1ccc(-c2noc(-c3ccccc3Cl)n2)cc1OC | 0.6% |
| COC(=O)Cc1cc(=O)n(-c2nc3ccccc3s2)[nH]1 | 74.2% (active) |
| COCc1cc(CN2CCCC2)c(O)c2ncccc12 | -11.9% |
| CN1CCN(c2nc(-c3cccs3)cc(C(F)(F)F)n2)CC1 | 1.7% |
| Cc1ccc2c(c1)NC(=O)C(CC(=O)N(C)Cc1ccccc1)O2 (configuration not stated) | 1.5% |
| COC(=O)c1cc2ccsc2n1Cc1nc(-c2ccc(OC)cc2)oc1C | -7% |
| COc1ccc(OC)c(S(=O)(=O)n2nnc3ccccc32)c1 | -7% |
| CC1(C)Cc2cccc(OCC(=O)N3CCN(S(=O)(=O)c4ccccc4)CC3)c2O1 | -2.1% |
| CCOc1cc(S(=O)(=O)NCC2OCCc3ccccc32)c(OCC)cc1-n1cnnn1 (configuration not stated) | 2.3% |
| Cc1ccc(C)c(N2CCN(C(=O)C3CCCN(S(=O)(=O)c4cnc[nH]4)C3)CC2)c1 (configuration not stated) | -3.6% |
| COc1ccc2c(C)cc(=O)oc2c1C | 0.6% |
| CCC(=O)Nc1nnc(SCC(=O)Nc2ccc(F)cc2)s1 | 2.1% |
| COc1ccc(CCC(=O)NCc2ccco2)cc1 | -5.5% |
| CCOC(=O)Cn1nc(-c2ccc(Cl)cc2)cc1N | 10.3% |
| CC(=O)c1c(C)[nH]c(C)c1C(C)=O | -8.7% |
| COc1ccc(C(=O)NCC(C)CN(C)C)cc1 (configuration not stated) | -2.3% |
| COc1ccc(-c2nnc(COc3ccc4ccccc4c3)o2)cc1OC | 4.4% |
| COc1cc(NC(=O)c2ccco2)c(OC)cc1NC(=O)c1cc(OC)c(OC)c(OC)c1 | 52.3% (active) |
| Cc1cc(C)c2c(CN3CCN(Cc4ccc5c(c4)OCO5)CC3)cc(=O)oc2c1C | 44.1% |
| CCOC(=O)Cc1nnc2c(Nc3ccc(Cl)cc3)nc3nonc3n12 | 68.3% (active) |
| CCCSc1nnc(NC(=O)c2sc3nc(-c4cccs4)ccc3c2N)s1 | 41.2% |
| O=C(Nc1ccc(N2CCOCC2)c(Cl)c1)c1ncn[nH]1 | -2.8% |
| CCS(=O)(=O)CCSc1nc2ccccc2s1 | -17.4% |

| Structure (SMILES) | cytotoxicity |
| --- | --- |
| O=C(O)C(CC(=O)N1CCOCC1)NCc1ccccc1 (configuration not stated) | 5.6% |
| CCOc1ccc2nc(NCCO)[nH]c2c1 | -2.1% |
| Cc1cccc2cc(COC(=O)c3ccccn3)c(=O)[nH]c12 | -10.7% |
| c1cncc(-c2nnc(SCc3nc4ccccc4[nH]3)o2)c1 | -14.6% |
| CCOc1ccc(N=C(NC#N)SC)cc1 | -2.8% |
| COCCOC(=O)C(C#N)c1nc2ccccc2nc1N1CCN(Cc2ccccc2)CC1 (configuration not stated) | 8.9% |
| CCN(Cc1cc2cc(C)ccc2[nH]c1=O)C(=O)c1cccc(OC)c1 | 0.1% |
| CCC(=O)Nc1ccc(S(=O)(=O)Nc2cccc(C)c2)cc1OC | 3.2% |
| CC(=O)C1=C(C)NC(SCC(=O)c2cc(Cl)ccc2Cl)=C(C#N)C1c1ccco1 (configuration not stated) | 53% (active) |
| Cn1c(OCc2cccnc2)nc2c1c(=O)n(Cc1ccc(Br)cc1)c(=O)n2C | 50.4% (active) |
| O=C(NC1CCCCC1)C1CC(=O)N(c2ccc(Cl)cc2)C1 (configuration not stated) | -9.5% |
| Cc1ccc2ncccc2c1NS(=O)(=O)c1ccccc1 | -17.3% |
| COc1ccc(Cl)cc1C(=O)N1CCN=C1SC | -11.2% |
| COc1ccc(N2CCN(C(c3ccccc3OC)c3nnnn3Cc3ccco3)CC2)cc1 (configuration not stated) | -1.6% |
| COc1ccc(S(=O)(=O)N(CC(=O)NCCCN(C)C)c2ccc(C)cc2)cc1OC | 1% |
| O=C(CN1CCN(CCOCCO)CC1)N1c2ccccc2Sc2ccc(Cl)cc21 | -24.7% |
| c1ccc(-n2c(-c3ccncc3)nnc2-c2ccco2)cc1 | -33.8% |
| O=C1NC(c2cccs2)Nc2sc3c(c21)CCCC3 (configuration not stated) | 0.6% |
| CCOc1nc2ccccc2nc1NS(=O)(=O)c1ccccc1 | 0.8% |
| COC(=O)c1[nH]c2cc(OC)c(OC)cc2c1NC(=O)c1cccc(OC)c1 | -10.5% |
| Cc1c(C(=O)O)c2cc(O)ccc2n1-c1ccccc1 | 4.3% |
| CCOC(=O)N1CCN(C(=O)CSc2nnc(COc3ccc(Cl)cc3)o2)CC1 | -20.5% |
| CCOc1cc(/C=N/n2cnnc2)ccc1OCC(=O)Nc1ccccc1OC | 7.2% |

| Structure (SMILES) | cytotoxicity |
| --- | --- |
| CCOc1ccc(NC(=O)CSc2nnc(Cc3cccn3C)n2-c2ccc(OC)cc2)cc1 | -17.3% |
| O=C(Nc1nc(-c2ccncc2)cs1)c1ccco1 | 9.1% |
| CCCCCCCC(=O)OCC(=O)[C@@]1(O)CC[C@H]2[C@@H]3CCC4=CC(=O)CC[C@]4(C)[C@H]3[C@@H](O)C[C@@]21C | -1.9% |
| COc1ccc(C(=O)OCC(=O)NCc2ccco2)cc1OC | -14.8% |
| COc1ccc(CCNC(=O)Cn2c(=O)n(Cc3ccco3)c(=O)c3ccc(Cl)cc32)cc1OC | 13.9% |
| O=C(COc1cccc(-n2cnnn2)c1)N1CCOCC1 | 18.5% |
| CCCCCCN=CC1=C(O)C(C(=O)OC)C(C)(C)CC1=O (configuration not stated) | 20.5% |
| O=C(NC1CCCC1)c1cnc2n(c1=O)CCS2 | -10.2% |
| COc1ccc(S(=O)(=O)n2cnc3cc(C)c(C)cc32)cc1C | 20.4% |
| O=C(NC1CCCCC1)C(c1ccccc1F)N(Cc1ccco1)C(=O)Cn1nnc2ccccc21 (configuration not stated) | 63.4% (active) |
| COc1ccc(C2=CC(c3ccc(C)cc3)n3nnnc3N2)cc1 (configuration not stated) | -1.9% |
| COC(=O)CCC(=O)Oc1ccc(OC(=O)CCC(=O)OC)cc1 | 31.7% |
| CCc1[nH]nc2c1C(c1cccnc1)C(C#N)=C(N)O2 (configuration not stated) | 4.9% |
| Cc1ccc(NC(=O)c2ccco2)cc1C | -2.6% |
| Cn1c(=O)c2cn(-c3ccc4c(c3)OCCO4)cc2n(C)c1=O | -24.9% |
| CCn1c(SCC(=O)N2CCN(c3ccc(Cl)cc3)CC2)nc2ccccc2c1=O | 2.2% |
| COc1ccccc1-n1c(=O)[nH]c2c(C(N)=O)nc(-c3cccnc3)nc21 | 20.4% |
| O=C(OCc1cc2ccccc2[nH]c1=O)c1ccco1 | 20.9% |
| CC1Cc2nc(SCC(=O)N3CCc4ccccc43)n(C)c(=O)c2S1 (configuration not stated) | -19.6% |
| O=C(NCc1ccc2c(c1)OCO2)c1cc2n(n1)C(C(F)(F)F)CC(c1ccc3c(c1)OCO3)N2 (configuration not stated) | 13.5% |
| CCOC(=O)Oc1ccc2oc(=O)cc(C)c2c1 | 4.4% |
